{"source": "PubChem BioAssay (Tox21)", "note": "Records with an inconclusive call do not appear. The source made the active and inactive calls. The call rests on the fitted dose curve; in most records, active means well fitted cell-killing curve with a large enough effect in the repeat runs; inconclusive means weak or mixed curves, or effect the other way; inactive means no such curve, though single readings can be large or run the other way. On the % scale 0 is the no-effect control and ±100 the full control effect.", "data": [{"assay": "qHTS assay to identify small molecule agonists of the RXR signaling pathway - cell viability counter screen (AID 1159529); further: nearly all actives have a fitted effect of over 50% in size", "conditions": "RXR-alpha-bla HEK293T viability, CellTiter-Glo, 16 h; series mostly up to 76.8 µM; activity change, negative = cytotoxicity: at the top concentration", "excerpt": "National Center for Advancing Translational Sciences [NCATS]\nNIH Chemical Genomics Center [NCGC]\nU.S. Environmental Protection Agency [EPA]\nNational Institutes of Environmental Health Sciences [NIEHS]\nNational Toxicology Program [NTP]\nU.S. Food and Drug Administration [FDA]\nThe Retinoid X receptor (RXR), a nuclear hormone receptor expressed in liver, spleen, placenta, epidermis, central nervous system. These receptors are able to form homo and heterodimers with other nuclear receptors and due to this heterodimerizing ability, RXR functions as master regulators producing diverse physiological effects. Three subtypes of RXR exist; alpha, beta and gamma. Retinoid X receptor alpha (RXR-alpha) has potential roles in metabolic signaling pathways, skin alopecia, dermal cysts, cardiac development, insulin sensitization etc. Therefore screening environmental chemicals on RXR-alpha signaling can be used for the studies focused on such therapeutic applications. For quantification of RXR-alpha ligands signaling, GeneBLAzer RXR alpha-UAS-bla HEK 293T (Life Technologies, Carlsbad, CA) cells containing a beta-lactamase reporter-gene under control of Retinoid X receptor-alpha response element were used to screen Tox21 10K library. The cytotoxicity of the Tox21 compound library against the RXR-alpha HEK 293T cell line was tested in parallel by measuring cell viability using CellTiter-Glo assay (Promega Corporation, Madison, WI) in the same wells.\nTox21 Assay Protocol Summary:\nRXR-alpha HEK 293T cells were dispensed at 2,000 cells/6 uL of assay medium containing 2% charcoal-stripped FBS using a Multidrop Combi (ThermoFisher Scientific, Waltham, MA) dispenser. The assay was performed in black wall/clear-bottom 1536-well plates (Greiner Bio-One North America Inc. Monroe, NC). Tetraoctyl ammonium bromide was used as a positive control in the cytotoxicity screen. After the assay plates were incubated at 37 C and 5% CO2 for 5 hr, 23 nL of compounds dissolved in DMSO, positive control or DMSO only were transferred to the assay plate by a Pintool station (Kalypsys, San Diego, CA). The assay plates were incubated at 37 C and 5% CO2 for 16 hr. One uL of LiveBLAzer B/G FRET substrate (Life Technologies) was added using a Flying Reagent Dispenser (FRD) (Aurora Discovery, San Diego, CA) and the plates were incubated at room temperature for 2 hr. Fluorescence intensity (405 nm excitation, 460/530 nm emission) was measured using an Envision plate reader (PerkinElmer, Shelton, CT). For cytotoxicity, 4 uL/well of CellTiter-Glo reagent was added into the assay plates using an FRD. After 30 min incubation at room temperature, the luminescence intensity was measured using a ViewLux plate reader (PerkinElmer).", "values": [{"smiles": "CC1=C(C(=O)Nc2ccccc2)S(=O)(=O)CCO1", "activity change, negative = cytotoxicity": "4.1% (inactive)"}, {"smiles": "CC(=O)CCc1ccc2c(c1)OCO2", "activity change, negative = cytotoxicity": "-4.06% (inactive)"}, {"smiles": "CCCCCCBr", "activity change, negative = cytotoxicity": "-1.1% (inactive)"}, {"smiles": "CCOP(=O)(N=C1SCCS1)OCC", "activity change, negative = cytotoxicity": "1.06% (inactive)"}, {"smiles": "CN1CCC(O)(c2ccc(F)cc2)C(C(=O)c2ccc(F)cc2)C1", "note": "(stereo not given)", "activity change, negative = cytotoxicity": "5.58% [at 35.3 µM] (inactive)"}, {"smiles": "CCOC(=O)N(C)C(=O)CSP(=S)(OCC)OCC", "activity change, negative = cytotoxicity": "4.21% (inactive)"}, {"smiles": "Cc1ncsc1CCCl", "activity change, negative = cytotoxicity": "-2.48% [at 35.3 µM] (inactive)"}, {"smiles": "Nc1cnn(-c2ccccc2)c(=O)c1Cl", "activity change, negative = cytotoxicity": "15.7% (inactive)"}, {"smiles": "CSc1nc(N=[N+]=[N-])nc(NC(C)C)n1", "activity change, negative = cytotoxicity": "-9.86% (inactive)"}, {"smiles": "CC1CCCCC1NC(=O)Nc1ccccc1", "note": "(stereo not given)", "activity change, negative = cytotoxicity": "-6.74% (inactive)"}, {"smiles": "CC(C)(C)C(=O)C(Oc1ccc(Cl)cc1)n1cncn1", "note": "(stereo not given)", "activity change, negative = cytotoxicity": "-7.29% (inactive)"}, {"smiles": "CCN(CC)C(=O)[C@@H]1C=C2c3cccc4[nH]cc(c34)C[C@H]2N(C)C1", "activity change, negative = cytotoxicity": "-9.84% [at 200 µM] (inactive)"}, {"smiles": "O=NN1CCN(N=O)CC1", "activity change, negative = cytotoxicity": "5.6% (inactive)"}, {"smiles": "COc1cc(OC)nc(NC(=O)NS(=O)(=O)c2ncccc2C(=O)N(C)C)n1", "activity change, negative = cytotoxicity": "5.19% (inactive)"}, {"smiles": "O=c1oc2ccccc2c(O)c1C1CCCc2ccccc21", "note": "(stereo not given)", "activity change, negative = cytotoxicity": "-14.1% (inactive)"}, {"smiles": "CNC(=O)N(C)c1nc2ccccc2s1", "activity change, negative = cytotoxicity": "-2.72% (inactive)"}, {"smiles": "ClC(Cl)C(Cl)Cl", "activity change, negative = cytotoxicity": "20.2% (inactive)"}, {"smiles": "O=C1CN=C(c2ccccc2)c2cc([N+](=O)[O-])ccc2N1", "activity change, negative = cytotoxicity": "-5.38% [at 35.3 µM] (inactive)"}, {"smiles": "COC(=O)COc1ccc(Cl)cc1Cl", "activity change, negative = cytotoxicity": "14.4% (inactive)"}, {"smiles": "CN/C(=N\\[N+](=O)[O-])NCC1CCOC1", "note": "(stereo not given)", "activity change, negative = cytotoxicity": "1.88% (inactive)"}, {"smiles": "CC1(C(=O)Nc2ccc(O)c(Cl)c2Cl)CCCCC1", "activity change, negative = cytotoxicity": "-13.1% (inactive)"}, {"smiles": "COc1cc(OC)nc(Sc2cccc(Cl)c2C(=O)O)n1", "activity change, negative = cytotoxicity": "4.85% (inactive)"}, {"smiles": "CN1CCN(C(=O)O[C@H]2c3nccnc3C(=O)N2c2ccc(Cl)cn2)CC1", "activity change, negative = cytotoxicity": "-12.7% [at 35.3 µM] (inactive)"}, {"smiles": "ClC(Br)Br", "activity change, negative = cytotoxicity": "7.54% (inactive)"}, {"smiles": "CCC#N", "activity change, negative = cytotoxicity": "2.23% (inactive)"}, {"smiles": "CCCSC(=O)Cl", "activity change, negative = cytotoxicity": "1.77% (inactive)"}, {"smiles": "COc1cccc(C(=O)NN(C(=O)c2cc(C)cc(C)c2)C(C)(C)C)c1C", "activity change, negative = cytotoxicity": "-11.6% (inactive)"}, {"smiles": "Fc1ccc(C2(Cn3cncn3)OC2c2ccccc2Cl)cc1", "note": "(stereo not given)", "activity change, negative = cytotoxicity": "-12.4% (inactive)"}, {"smiles": "CC(C)NCC(O)c1ccc(N)c(C#N)c1", "note": "(stereo not given)", "activity change, negative = cytotoxicity": "-0.993% [at 35.3 µM] (inactive)"}, {"smiles": "O=C1OC(=O)C2C1C1(Cl)C(Cl)=C(Cl)C2(Cl)C1(Cl)Cl", "note": "(stereo not given)", "activity change, negative = cytotoxicity": "-0.513% (inactive)"}, {"smiles": "c1coc(-c2nc3ccccc3[nH]2)c1", "activity change, negative = cytotoxicity": "-10.6% (inactive)"}, {"smiles": "CCS(=O)(=O)CCSP(=O)(OC)OC", "activity change, negative = cytotoxicity": "2.02% (inactive)"}, {"smiles": "CN1C[C@@H](NS(=O)(=O)N(C)C)C[C@@H]2c3cccc4c3c(cn4C)C[C@H]21", "activity change, negative = cytotoxicity": "4.67% [at 35.3 µM] (inactive)"}, {"smiles": "CC(CC(C#N)(c1ccccc1)c1ccccc1)N(C)C", "note": "(stereo not given)", "activity change, negative = cytotoxicity": "-22.2% (inactive)"}, {"smiles": "N#Cc1c(Cl)cccc1Cl", "activity change, negative = cytotoxicity": "2.28% (inactive)"}, {"smiles": "CNC(=O)O/N=C(\\C)SC", "activity change, negative = cytotoxicity": "4.71% (inactive)"}, {"smiles": "Clc1cccc(N2CCNCC2)c1", "activity change, negative = cytotoxicity": "-0.452% [at 35.3 µM] (inactive)"}, {"smiles": "O=C(O)c1cccc(Cl)c1", "activity change, negative = cytotoxicity": "0.665% (inactive)"}, {"smiles": "c1ccc(N2CCNCC2)cc1", "activity change, negative = cytotoxicity": "-4.87% [at 35.3 µM] (inactive)"}, {"smiles": "O=S(=O)(O)C(F)(F)C(F)(F)C(F)(F)C(F)(F)C(F)(F)C(F)(F)F", "activity change, negative = cytotoxicity": "-10.3% (inactive)"}]}]}
